Results on three sequences are retold here after publication PMC8384837, “Expanding the binding specificity for RNA recognition by a PUF domain”.

Assay in all cases: yeast three-hybrid, YBZ-1, SC-Leu-His + 0.5 mM 3-AT, 4 days
Details in all cases: tags: N-Gal4 AD-HA kept; label: inside an RPR1-promoter hybrid RNA with tandem MS2 sites; ssRNA

The target in one assay is PUM1 PUF domain R5-GVE (Homo sapiens, UniProt Q14671 828-1176, C1007G;R1008V;Q1011E). Summed up:
(§1)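 The interaction score is the log change in how often each variant appears, from input to selection. Frequencies came from PCR-amplified, Illumina-sequenced repeat regions of Pumilio-1 PUF domain libraries grown in strain YBZ-1 (LexA–MS2 coat fusion, HIS3 reporter) alongside matching RNA elements. Input plates were SC-Leu and selection plates were SC-Leu-His + 0.5 mM 3-AT, each for four days, and the log2 calculation used a pseudocount of 1 where a variant was absent.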

Another assay addresses PUM1 PUF domain R5-KHW (Homo sapiens, UniProt Q14671 828-1176, C1007K;R1008H;Q1011W). The procedure, abridged: as §1
A further assay has as its target PUM1 PUF domain R5-LYC (Homo sapiens, UniProt Q14671 828-1176, C1007L;R1008Y;Q1011C). The procedure, abridged: as §1
A further assay addresses T1, PUM1 PUF domain R6-VWY (Homo sapiens, UniProt Q14671 828-1176, N1043V;Y1044W;Q1047Y).
T1 sequence: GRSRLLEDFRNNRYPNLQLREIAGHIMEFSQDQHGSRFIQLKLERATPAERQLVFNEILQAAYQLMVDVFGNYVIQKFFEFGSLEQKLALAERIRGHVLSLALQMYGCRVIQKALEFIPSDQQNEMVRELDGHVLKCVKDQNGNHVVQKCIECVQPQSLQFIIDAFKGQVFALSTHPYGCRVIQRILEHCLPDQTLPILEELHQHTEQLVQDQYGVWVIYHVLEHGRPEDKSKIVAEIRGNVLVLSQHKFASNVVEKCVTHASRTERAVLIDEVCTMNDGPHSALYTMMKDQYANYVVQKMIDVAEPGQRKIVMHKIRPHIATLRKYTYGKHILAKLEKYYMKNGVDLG
The procedure, abridged: as §1

For the sequence “GGCUAGAACUAGUGGAUCCCCCGGCGCCCGGCGGCUCGAGCCCGGGUAAGUGUGAAUAGUCUGCAUGCCGCCGGGCGCCAUGCCUGCAGGUCGACUCUAGAAAACAUG”, the binding signal in the assay with PUM1 PUF domain R5-GVE is 3.01 log2 enrichment (interaction score).

“GGCUAGAACUAGUGGAUCCCCCGGCGCCCGGCGGCUCGAGCCCGGGUAAGUGUUAAUAGUCUGCAUGCCGCCGGGCGCCAUGCCUGCAGGUCGACUCUAGAAAACAUG”: the binding signal with PUM1 PUF domain R5-KHW was 3.92 log2 enrichment (interaction score); with PUM1 PUF domain R5-LYC, 2.27 log2 enrichment (interaction score).

“GGCUAGAACUAGUGGAUCCCCCGGCGCCCGGCGGCUCGAGCCCGGGUAAGUGAAAAUAGUCUGCAUGCCGCCGGGCGCCAUGCCUGCAGGUCGACUCUAGAAAACAUG”: the binding signal in the assay with PUM1 PUF domain R6-VWY is 3.66 log2 enrichment (interaction score).
